From ChEMBL document CHEMBL1961873, “Compounds: GSK PKIS; Assays: Nanosyn kinase panel” (2012)

Assays:
[1] = biological target: Sphingosine kinase 1 (Homo sapiens) (UniProt Q9NYA1); conditions: at 1 µM;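 note: mean SPHK1 inhibition value reported from the GSK PKIS kinase panel screen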
[2] = biological target: T1, Sphingosine kinase 2 (Homo sapiens) (UniProt Q9NRA0); conditions: at 0.1 µM
T1 sequence (whole entry): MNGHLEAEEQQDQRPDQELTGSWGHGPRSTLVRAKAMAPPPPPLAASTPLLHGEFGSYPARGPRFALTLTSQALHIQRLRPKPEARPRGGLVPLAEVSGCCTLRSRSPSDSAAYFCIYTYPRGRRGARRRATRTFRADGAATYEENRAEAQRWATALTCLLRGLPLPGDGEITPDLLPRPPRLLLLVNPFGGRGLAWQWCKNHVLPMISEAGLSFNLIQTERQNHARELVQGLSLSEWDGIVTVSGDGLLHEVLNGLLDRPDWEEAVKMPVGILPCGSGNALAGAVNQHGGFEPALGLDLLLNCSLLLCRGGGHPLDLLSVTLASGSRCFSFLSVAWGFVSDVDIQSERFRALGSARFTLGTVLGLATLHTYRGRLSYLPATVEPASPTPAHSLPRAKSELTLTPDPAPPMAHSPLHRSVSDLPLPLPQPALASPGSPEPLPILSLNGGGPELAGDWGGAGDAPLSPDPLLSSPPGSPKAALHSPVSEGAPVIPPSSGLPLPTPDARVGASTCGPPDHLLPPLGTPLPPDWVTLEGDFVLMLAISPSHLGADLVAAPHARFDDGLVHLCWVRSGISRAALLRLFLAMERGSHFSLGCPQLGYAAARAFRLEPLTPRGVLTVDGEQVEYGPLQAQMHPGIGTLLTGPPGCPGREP

[3] = biological target: T1, Sphingosine kinase 2 (Homo sapiens); conditions: at 1 µM
[4] = biological target: Casein kinase II subunit alpha (Homo sapiens) (UniProt P68400); conditions: at 1 µM;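 note: reported value is the mean CK2 inhibition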
Chain of Casein kinase II subunit alpha (Homo sapiens) (P68400 whole entry, looked up): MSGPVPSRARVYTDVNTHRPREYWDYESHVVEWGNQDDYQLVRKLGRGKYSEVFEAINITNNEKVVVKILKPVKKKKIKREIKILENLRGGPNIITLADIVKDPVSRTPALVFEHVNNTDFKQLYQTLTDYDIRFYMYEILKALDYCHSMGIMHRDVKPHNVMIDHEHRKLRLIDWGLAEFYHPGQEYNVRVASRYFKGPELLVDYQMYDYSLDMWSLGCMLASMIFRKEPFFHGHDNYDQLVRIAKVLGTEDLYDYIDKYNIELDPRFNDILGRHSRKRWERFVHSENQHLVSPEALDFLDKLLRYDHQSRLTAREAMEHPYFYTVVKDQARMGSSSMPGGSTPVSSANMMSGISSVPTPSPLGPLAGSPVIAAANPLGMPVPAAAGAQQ

[5] = biological target: T2, Inhibitor of nuclear factor kappa-B kinase subunit alpha (Homo sapiens) (UniProt O15111); conditions: at 0.1 µM
T2 sequence (whole entry): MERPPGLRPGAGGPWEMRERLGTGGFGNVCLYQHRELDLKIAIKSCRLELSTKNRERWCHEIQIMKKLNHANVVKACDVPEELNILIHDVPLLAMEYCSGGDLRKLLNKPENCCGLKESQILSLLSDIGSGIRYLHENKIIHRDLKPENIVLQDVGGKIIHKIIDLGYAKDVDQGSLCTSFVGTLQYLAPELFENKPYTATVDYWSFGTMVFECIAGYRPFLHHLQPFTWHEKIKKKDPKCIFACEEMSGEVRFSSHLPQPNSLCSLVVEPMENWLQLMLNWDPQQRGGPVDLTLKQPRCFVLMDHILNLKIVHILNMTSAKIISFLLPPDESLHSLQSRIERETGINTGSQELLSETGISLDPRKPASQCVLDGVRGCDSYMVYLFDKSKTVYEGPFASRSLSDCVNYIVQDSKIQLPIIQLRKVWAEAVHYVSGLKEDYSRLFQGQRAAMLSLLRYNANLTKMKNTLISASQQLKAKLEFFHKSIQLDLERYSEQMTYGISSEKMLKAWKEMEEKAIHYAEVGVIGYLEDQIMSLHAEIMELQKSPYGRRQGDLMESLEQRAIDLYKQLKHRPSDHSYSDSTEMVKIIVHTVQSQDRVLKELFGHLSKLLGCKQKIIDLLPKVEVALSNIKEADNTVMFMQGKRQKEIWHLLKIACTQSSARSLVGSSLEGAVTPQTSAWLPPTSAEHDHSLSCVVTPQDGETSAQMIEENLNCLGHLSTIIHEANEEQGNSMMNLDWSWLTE

[6] = biological target: T2, Inhibitor of nuclear factor kappa-B kinase subunit alpha (Homo sapiens); conditions: at 1 µM
[7] = biological target: T3, Inhibitor of nuclear factor kappa-B kinase subunit beta (Homo sapiens) (UniProt O14920); conditions: at 0.1 µM
T3 sequence (whole entry): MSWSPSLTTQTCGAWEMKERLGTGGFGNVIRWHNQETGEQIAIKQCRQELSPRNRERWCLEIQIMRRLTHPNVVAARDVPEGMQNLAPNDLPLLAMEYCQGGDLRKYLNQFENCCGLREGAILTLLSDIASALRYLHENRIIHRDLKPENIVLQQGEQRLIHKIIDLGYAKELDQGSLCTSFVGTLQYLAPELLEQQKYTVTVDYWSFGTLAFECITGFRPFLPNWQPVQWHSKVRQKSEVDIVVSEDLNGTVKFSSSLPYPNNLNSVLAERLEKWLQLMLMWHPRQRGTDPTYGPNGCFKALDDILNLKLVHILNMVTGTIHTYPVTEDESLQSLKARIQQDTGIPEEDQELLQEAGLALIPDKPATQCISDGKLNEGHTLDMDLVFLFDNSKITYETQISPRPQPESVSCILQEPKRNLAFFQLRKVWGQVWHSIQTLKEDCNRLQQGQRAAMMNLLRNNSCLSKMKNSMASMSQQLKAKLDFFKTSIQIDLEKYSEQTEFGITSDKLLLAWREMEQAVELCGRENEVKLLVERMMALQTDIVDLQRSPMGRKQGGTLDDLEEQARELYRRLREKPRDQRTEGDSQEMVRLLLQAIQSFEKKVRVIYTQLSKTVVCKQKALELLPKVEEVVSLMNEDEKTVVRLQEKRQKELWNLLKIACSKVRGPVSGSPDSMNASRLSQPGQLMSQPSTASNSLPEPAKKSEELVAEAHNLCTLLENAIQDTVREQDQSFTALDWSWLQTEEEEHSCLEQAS

[8] = biological target: T3, Inhibitor of nuclear factor kappa-B kinase subunit beta (Homo sapiens); conditions: at 1 µM
[9] = biological target: T4, Inhibitor of nuclear factor kappa-B kinase subunit epsilon (Homo sapiens) (UniProt Q14164); conditions: at 0.1 µM;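 note: mean inhibition of IKKε reported, from the GSK PKIS dataset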
T4 sequence (whole entry): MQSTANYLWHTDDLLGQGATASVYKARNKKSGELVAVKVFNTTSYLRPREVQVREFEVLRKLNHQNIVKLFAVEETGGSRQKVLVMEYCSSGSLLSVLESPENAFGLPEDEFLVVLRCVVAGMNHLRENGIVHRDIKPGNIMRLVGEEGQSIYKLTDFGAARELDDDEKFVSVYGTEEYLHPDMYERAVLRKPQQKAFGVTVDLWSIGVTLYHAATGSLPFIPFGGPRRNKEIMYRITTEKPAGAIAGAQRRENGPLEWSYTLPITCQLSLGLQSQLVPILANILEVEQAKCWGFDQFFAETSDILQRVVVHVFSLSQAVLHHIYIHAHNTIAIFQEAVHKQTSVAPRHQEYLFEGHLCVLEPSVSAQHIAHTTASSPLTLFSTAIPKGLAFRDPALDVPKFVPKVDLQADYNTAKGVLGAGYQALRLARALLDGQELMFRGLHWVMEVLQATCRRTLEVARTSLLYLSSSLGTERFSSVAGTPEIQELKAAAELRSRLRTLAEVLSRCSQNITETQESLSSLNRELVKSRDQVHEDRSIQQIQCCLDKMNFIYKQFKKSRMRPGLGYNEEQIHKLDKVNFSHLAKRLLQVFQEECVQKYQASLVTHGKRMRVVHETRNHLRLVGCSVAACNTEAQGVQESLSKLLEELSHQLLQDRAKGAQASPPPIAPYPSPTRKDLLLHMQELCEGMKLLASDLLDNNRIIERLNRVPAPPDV

Chain of Sphingosine kinase 1 (Homo sapiens) (Q9NYA1 whole entry): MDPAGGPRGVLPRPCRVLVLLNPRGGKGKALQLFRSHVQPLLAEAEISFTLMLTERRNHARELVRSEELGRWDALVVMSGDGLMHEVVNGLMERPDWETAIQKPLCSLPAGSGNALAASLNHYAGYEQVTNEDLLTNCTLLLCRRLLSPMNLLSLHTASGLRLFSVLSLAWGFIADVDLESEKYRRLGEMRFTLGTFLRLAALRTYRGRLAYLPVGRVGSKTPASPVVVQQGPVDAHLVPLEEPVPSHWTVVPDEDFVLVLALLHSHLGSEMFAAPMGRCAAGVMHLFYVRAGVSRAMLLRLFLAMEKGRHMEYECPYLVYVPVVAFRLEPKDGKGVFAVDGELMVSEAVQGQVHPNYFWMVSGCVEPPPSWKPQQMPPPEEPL

N#Cc1ccc(Oc2nccc(-c3c(-c4ccc(F)cc4)ncn3C3CCNCC3)n2)cc1
inhibition [1]: 0.37% | inhibition [2]: -1.27% | inhibition [3]: -0.57% | inhibition [4]: 4.89% | inhibition [5]: 11.3% | inhibition [6]: 4.73% | inhibition [7]: 8.59% | inhibition [8]: 5.99% | inhibition [9]: 9.95%
